{
  "source": "PubChem BioAssay (NCI)",
  "note": "The panel holds about 83,000 compounds, 20% with a hit somewhere; the sample as a whole holds those more often.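 Compound tested at a single concentration for 48 hours in 96-well plates; a percent growth value below 10 was scored as active.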 The source made the active and inactive calls.",
  "data": [
    {"tested_on": "M14 melanoma", "assay": "NCI-60 one-dose screen, 48 h (100 = growth as untreated, 0 = no growth, -100 = all killed)", "details": "10 µM unless noted", "values": [
      {"smiles": "CC(C)C1=NOC(=O)C1=Cc1cn(-c2ccccc2)nc1-c1ccccc1", "growth": "76.2% (inactive)"},
      {"smiles": "CCN(CC)CCCNCc1cc(-c2ccccc2)nc2ccccc12", "growth": "4.63% (active)"},
      {"smiles": "CCOC(=O)CCC[P+](c1ccccc1)(c1ccccc1)c1ccccc1", "growth": "87.9% (inactive)"},
      {"smiles": "Cc1cccc(C[C@H](NC(=O)Nc2ccc(Cl)cc2F)C(=O)N[C@@H]2C(=O)N3C[C@H](O)C[C@H]3C(=O)N3CCN(C)C[C@H]3C(=O)N[C@@H](C)C(=O)N3C[C@H](C)C[C@H]3C(=O)O[C@H]2C)c1", "growth": "63.5% (inactive)"},
      {"smiles": "COc1cc(C)cc2oc3oc(=O)c(C(=O)c4cc5cc(Br)ccc5o4)cc3c(=O)c12", "growth": "100% (inactive)"},
      {"smiles": "COc1ccc(CC(C#N)c2ccc(Cl)cc2)cc1", "note": "(stereo not drawn)", "growth": "73.3% (inactive)"},
      {"smiles": "COC(=O)[C@]12CCC(C)(C)C[C@H]1C1=CC[C@@H]3[C@@]4(C)C/C(=C/c5cccnc5)C(=O)C(C)(C)[C@@H]4CC[C@@]3(C)[C@]1(C)CC2", "growth": "-49.8% [100 µM] (active)"},
      {"smiles": "Cn1cc(-c2nnc(-c3cn(C)c4ncccc34)o2)c2ccccc21", "growth": "35.5% (inactive)"},
      {"smiles": "Cc1ccc(C2=C/C(=C/c3ccc(Br)cc3)C(=O)N2CCc2ccc(S(N)(=O)=O)cc2)cc1", "growth": "97.5% (inactive)"},
      {"smiles": "COc1ccc2nc3cc(Cl)ccc3c(Nc3ccc(O)cc3)c2c1", "growth": "94.8% (inactive)"},
      {"smiles": "CCCCN(CC)CC(CC)Nc1cc(OC)cc2cccnc12", "note": "(stereo not drawn)", "growth": "109% (inactive)"},
      {"smiles": "O=C(Nc1cccc2ccccc12)c1cc2ccccc2cc1O", "growth": "32.2% (inactive)"},
      {"smiles": "C=C(C)[C@@H]1CC[C@]2(COCCC#N)CC[C@]3(C)[C@H](CC[C@@H]4[C@@](C)(CCCNCCC#N)[C@H](C(=C)C)CC[C@]43C)[C@@H]12", "growth": "32.4% [100 µM] (inactive)"}
    ]}
  ]
}
